Screens (PubChem)
Cycloheximide cs – counter-screen for Shiga toxin inhibitors: cycloheximide protein synthesis inhibition. cell reporter, cycloheximide protein synthesis inhibition counterscreen. 300,000 tested, 12% active. max response, %; in the data active = max response mostly above about 13%, no sharp cut-off; inactive = mostly below about 14%; note: read at 38.3 µM for the half of the compounds with a filed dose
Pf growth 96h – P. falciparum growth inhibition at 96 hours; P. falciparum luciferase reporter growth, 96 h; Potency, µM (titrated, usually from 28.7 µM), usual class: inhibitors; 320,000 tested, 6.9% active
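Cell-based qHTS: luciferase-tagged P. falciparum in erythrocytes (2% hematocrit, 0.05% parasitemia final) incubated with compounds for 96 hours, 37 C, 5% CO2; luciferase detection reagent then added and luminescence measured.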
LmPK inh – inhibitors of Leishmania mexicana pyruvate kinase | Q27686 | purified LmPK, Kinase-Glo ATP luminescence, 1 h | Potency, µM (titrated, usually from 57.5 µM), actives largely listed as inhibitors | 290,000 tested, 0.37% active | AID 1721
Target sequence (Q27686 whole entry, looked up): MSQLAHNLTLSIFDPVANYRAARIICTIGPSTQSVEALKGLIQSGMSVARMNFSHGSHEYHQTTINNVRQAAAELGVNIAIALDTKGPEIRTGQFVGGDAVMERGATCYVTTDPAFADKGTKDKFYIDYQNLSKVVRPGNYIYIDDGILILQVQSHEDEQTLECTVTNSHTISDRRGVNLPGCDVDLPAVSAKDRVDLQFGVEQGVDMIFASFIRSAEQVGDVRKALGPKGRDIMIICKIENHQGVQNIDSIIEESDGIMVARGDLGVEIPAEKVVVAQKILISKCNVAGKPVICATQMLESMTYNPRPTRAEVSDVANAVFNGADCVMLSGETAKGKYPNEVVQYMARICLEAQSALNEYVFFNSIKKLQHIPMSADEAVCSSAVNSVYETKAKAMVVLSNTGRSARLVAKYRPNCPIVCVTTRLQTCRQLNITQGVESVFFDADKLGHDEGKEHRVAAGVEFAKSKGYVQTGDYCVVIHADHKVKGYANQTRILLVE
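0.1 nM LmPK, 0.5 mM PEP, 0.1 mM ADP; 50 mM imidazole pH 7.2, 7 mM MgCl2, 50 mM KCl; 1 h RT. Kinase-Glo luminescence readout, normalized to no-enzyme (full inhibition) and uninhibited wells.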
Shiga toxin inh – blocks Shiga toxin action in Vero cells; Vero cells, Shiga toxin protein synthesis inhibition reporter; inhibition, % at 38.7 µM; 290,000 tested, 9.2% active; AID 2315; in the data active = inhibition mostly above about 28%, no sharp cut-off; inactive = mostly below about 43%
Pf growth 48h – inhibits P. falciparum growth in the first generation, 48 h; 310,000 tested, 5.9% active; AID 504832; P. falciparum luciferase growth in erythrocytes, 48 h; Potency, µM (series often up to 28.7 µM), actives largely listed as inhibitors
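Read-out is firefly luciferase luminescence from an integrated reporter in P. falciparum, so falling signal marks reduced parasite growth. Infected erythrocytes were at 2% hematocrit and 0.1% parasitemia (final) in Albumax-supplemented RPMI 1640.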
Of the large screens only hits and unclear results are named; the others gave an inactive call. Rows were chosen to be rich in hits. Some 22% of all compounds tested hit in one or more screens of this group. Unless noted, calls come from the whole dose curve; as a rule, active = well fitted inhibition curve with a large enough effect; inconclusive = small, poorly fitted or top-dose-only effect, or another doubt; inactive = no such curve, though single readings can be large or run the other way.

COc1cc(SC)ccc1C(=O)NCCOc1c(C)cc(C)cc1C	Pf growth 96h 4.65µM, Pf growth 48h 13.1µM
CCn1nc(NC(=O)c2cccnc2)c2cc3cccc(C)c3nc21	none
O=C(CC1OC(=O)c2ccccc21)Nc1ccc(Cl)c(S(=O)(=O)N2CCCCC2)c1 (stereo not given)	none (no result: Cycloheximide cs, LmPK inh, Shiga toxin inh)
O=C(N/N=C/C1CCCCC1)c1ccccn1	Cycloheximide cs 48.6, Shiga toxin inh 165.8
Cc1ccc(S(=O)(=O)N2CCC(C(=O)NC3CC(C)(C)NC(C)(C)C3)CC2)cc1	none
CC(=O)Nc1cccc(C(=O)NC2CCCc3c2cnn3-c2cc(C)cc(C)c2)c1 (stereo not given)	Cycloheximide cs 24.9, Pf growth 96h inconclusive
O=C(NNS(=O)(=O)c1ccc(Br)cc1)c1ccccc1-n1cccc1	none
COc1ccc2nc(NC(=O)CCn3cccc3)sc2c1	Cycloheximide cs 15.7
CCOC(=O)C1=C(N)Oc2cc(C)n(CCc3ccc(OC)c(OC)c3)c(=O)c2C1c1cccnc1 (stereo not given)	Pf growth 96h 10.4µM, Pf growth 48h 2.33µM
O=C(Nc1ccc(S(=O)(=O)N2CCCC2)cc1)c1cnccn1	none
C/C(=N/NC(=O)c1ccco1)c1cccc(NC(=O)c2ccc(C)o2)c1	Cycloheximide cs 41, Shiga toxin inh 122
Cc1cccc(-n2c(-c3csc(C)c3)n[nH]c2=S)c1	LmPK inh 4.5µM (no result: Pf growth 96h)
Cc1ccccc1OCc1nc2ccccc2c(=O)n1/N=C/c1c[nH]c2ccccc12	Pf growth 96h inconclusive
Cc1ccccc1N(CC(=O)NCC1CCCO1)C(=O)CCC(=O)Nc1nccs1 (stereo not given)	none
Cc1ccc2nc(CCc3nc4ccc(C)cc4[nH]3)[nH]c2c1	none
COc1ccc(/C=N/Nc2nc(=O)[nH]nc2C)cc1OC	Cycloheximide cs 33, Pf growth 96h inconclusive, LmPK inh inconclusive, Shiga toxin inh 66, Pf growth 48h inconclusive
N/C(COc1cc(Cl)cc(Cl)c1)=N\O	none
CC(=O)Nc1ccccc1Nc1cc(C#N)c(C#N)cc1[N+](=O)[O-]	Pf growth 96h 7.38µM, Pf growth 48h inconclusive
CCCN(CCC)S(=O)(=O)c1ccc(C(=O)Nc2ccc(S(=O)(=O)Nc3nnc(CC)s3)cc2)cc1	Pf growth 96h inconclusive, Pf growth 48h 12µM
COc1ccc(CN(C)C(=O)CCl)cc1	Pf growth 96h 10µM, Pf growth 48h 13µM
CCN(CC)S(=O)(=O)c1cccc(C(=O)NC(C(=O)Nc2nnc(C3CC3)s2)C(C)C)c1 (stereo not given)	Pf growth 96h 8.3µM, Pf growth 48h inconclusive
Cc1ccc2nc(-c3cccc(NC(=O)c4ccco4)c3)[nH]c2c1	Cycloheximide cs 50, LmPK inh inconclusive, Shiga toxin inh 43, Pf growth 48h inconclusive (no result: Pf growth 96h)
COc1cc(CN2CCCC(CO)(Cc3ccccc3C)C2)cc2c1OCO2 (stereo not given)	Pf growth 96h inconclusive, Pf growth 48h inconclusive
COc1ccc(NC(=O)c2sc3nc(C)cc(C)c3c2N)cc1	Cycloheximide cs 34.3, Pf growth 96h inconclusive, Shiga toxin inh 43.3
COc1ccccc1C(=O)NCCC(=O)NCC(c1ccco1)N1CCCC1 (stereo not given)	Pf growth 96h 11.7µM (no result: Cycloheximide cs, LmPK inh, Shiga toxin inh)
COC1C(O)C(CO)OC1n1cnc2c(NC3CCCCC3)ncnc21 (stereo not given)	none (no result: Pf growth 96h, LmPK inh, Pf growth 48h)
Cc1ccc(NC(=O)c2ccc(C#CC3(O)CCCCC3)cc2)cc1C	Pf growth 96h inconclusive, Pf growth 48h inconclusive
Cc1ccc(C(=O)Nc2ccc3c(c2)ncn3C)cc1	Cycloheximide cs 26, Shiga toxin inh 112
O=C(NCc1ccccn1)Nc1cc(Cl)cc(Cl)c1	Pf growth 48h inconclusive
CCC(C)NC(=O)CSc1nc2ccccc2c(=O)n1Cc1ccc(OC)cc1 (stereo not given)	Pf growth 96h 1.7µM (no result: Pf growth 48h)
COC1=C/C(=C/c2c(N)n3cc(C)sc3nc2=O)C=CC1=O	Cycloheximide cs 41.6, Shiga toxin inh 44.6
Cc1ccc(/C=C2/C(=O)C3(C)CCC2C3(C)C)cc1 (stereo not given)	none (no result: Cycloheximide cs, LmPK inh, Shiga toxin inh)
Cc1cc(C)nc(/N=C(\N)Nc2cccc([N+](=O)[O-])c2)n1	Pf growth 96h 10µM, Pf growth 48h inconclusive
CN(C)CCCNc1ncnc2c1cnn2-c1ccccc1	Cycloheximide cs 49, Shiga toxin inh 72 (no result: Pf growth 48h)
COc1cc(CNc2ccc3c(c2)CCC3)cc(OC)c1O	Cycloheximide cs 30.0, Shiga toxin inh 62.5
COc1cc(C(=O)/C=C/c2cccnc2)c([N+](=O)[O-])cc1OC	Pf growth 96h inconclusive, Pf growth 48h 2.94µM (no result: Cycloheximide cs, LmPK inh, Shiga toxin inh)
Cc1ccc(Nc2nc(C(=O)NCCCN3CCOCC3)cs2)cc1	none
COCCNC(=O)/C(C#N)=C/c1c(N2CCN(c3cccc(Cl)c3)CC2)nc2c(C)cccn2c1=O	Pf growth 96h inconclusive, Pf growth 48h 13µM
CSCCC(NC(=O)c1ccc([N+](=O)[O-])cc1Cl)C(=O)OCC(=O)C12CC3CC(CC(C3)C1)C2 (stereo not given)	none
COc1ccc(Cl)cc1N(C(=O)Nc1cccc(Cl)c1)C1=NCC(C)S1 (stereo not given)	Pf growth 96h inconclusive
Cc1cccc(/C=N/NC(=O)c2ccc(NC(=O)c3ccccc3Cl)cc2)n1	Pf growth 96h inconclusive
Cc1noc(C)c1C(=O)Nc1ccc(F)cc1F	none (no result: Pf growth 96h)
CCOC(=O)/C=C(\C)Sc1cc(O)c2ccccc2c1O	Cycloheximide cs 30.6, Pf growth 96h 1.65µM, LmPK inh 10µM, Shiga toxin inh 58.5, Pf growth 48h 1.47µM
Nc1ccc2nc(NC(=O)C3CCCCC3)sc2c1	Cycloheximide cs 57, Shiga toxin inh 104
O=C(/C=C/c1ccc(O)cc1)c1ccccc1	Cycloheximide cs 38.9, LmPK inh 12.6µM, Shiga toxin inh 75.3
COc1ccc(OCC(O)CN(C2CCCCC2)C2CCCCC2)cc1 (stereo not given)	Pf growth 96h 5.86µM, Pf growth 48h inconclusive
Cc1ccc(/C=C/C(=O)c2cc(Br)ccc2OC(=O)c2ccco2)cc1	Cycloheximide cs 24, Pf growth 96h inconclusive, Shiga toxin inh 49, Pf growth 48h 13µM
CCN(CC)c1ccc(C2C3CCCCC3(O)CCN2CC(=O)N2CCCCC2)cc1 (stereo not given)	Pf growth 96h inconclusive, Pf growth 48h inconclusive
COc1ccc(Cl)cc1NC(=O)CN(C)C(=O)c1n[nH]c2ccccc12	none (no result: Cycloheximide cs, LmPK inh, Shiga toxin inh)
Cc1cc(C)c(S(=O)(=O)N2CCN(C(=O)C(C)Cn3cncn3)CC2)c(C)c1 (stereo not given)	none
Cc1ccc(C(CNC(=O)C(=O)Nc2ccc3c(c2)OCCO3)N2CCN(C)CC2)cc1 (stereo not given)	Pf growth 48h 7.38µM (no result: Cycloheximide cs, LmPK inh, Shiga toxin inh)
C/C(=N/NC(=O)c1ccc(C)s1)c1cccc(NC(=O)COc2ccc(Cl)cc2Cl)c1	none (no result: Pf growth 48h)
Cc1ccc(C(=O)CSc2nnnn2-c2ccccc2)o1	Shiga toxin inh 49
CCc1ccc(CNC(=O)C2CC(=O)N(C3CCCC3)C2)cc1 (stereo not given)	Pf growth 96h 2.62µM
CCCCN(C(=O)c1cc(Cl)nc2ccccc12)c1c(N)n(CCCC)c(=O)[nH]c1=O	Pf growth 48h inconclusive (no result: Cycloheximide cs, LmPK inh, Shiga toxin inh)
CCC(=O)N1CCN(c2ccccc2NC(=O)c2cccc(C)c2)CC1	Pf growth 48h inconclusive
CC1CCC(C(C)C)C(=O)/C1=C/c1ccc(N)cc1 (stereo not given)	Cycloheximide cs 35, Shiga toxin inh 92
O=C(Cn1ncc2c([nH]c3ccccc32)c1=O)NCCCN1CCN(c2ccccc2)CC1	none
Cc1cc(C)cc(NC(=O)C2CCCN(S(=O)(=O)c3cnc[nH]3)C2)c1 (stereo not given)	Pf growth 96h 3.3µM
